Data as given in PubChem BioAssay (Tox21).
Inconclusive results are not listed. Entries that show only a call come without a potency. Some compounds were tested as several samples or in several runs, with calls that do not always agree. Calls of active or inactive are those of the source. Unless noted, calls follow the shape of the dose curve; as a rule, active = well fitted curve in the direction sought with a large enough effect in the repeat runs; inconclusive = weak or mixed curves; inactive = no such curve, though single readings can be large; an effect the other way counts as inactive or inconclusive.

Tests used:
[1] = qHTS assay to identify small molecule agonists of the estrogen receptor beta (ER-beta) signaling pathway - cell viability counter screen (AID 1259380); also: nearly all actives have a fitted effect of over 30% in size; also: potency is read from the fitted curve at half-maximal effect
Method in brief: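 HEK293T ER-beta-UAS-bla; 2% CS-FBS; 6 hr pre-plate, 16 hr cpd at 37C/5% CO2; LiveBLAzer read first, then CellTiter-Glo 30 min RT, luminescence.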

[2] = qHTS assay to identify small molecule antagonists of the estrogen receptor beta (ER-beta) signaling pathway - cell viability counter screen (AID 1259382);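 also: HEK293T cells carrying ER-beta-UAS-bla reporter stimulated with estradiol; series mostly up to about 92 µM; nearly all actives have a fitted effect of over 55% in size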
Method in brief: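 Cells: ER-beta-UAS-bla HEK293T, 2,000/well, 2% CS-FBS, 6 hr settle. Cpd + E2 (1nM final), 16 hr, 37C/5% CO2. Bla FRET substrate 2 hr RT, then CellTiter-Glo 30 min RT, luminescence.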

[3] = qHTS assay to identify small molecule agonists or antagonists of the thyroid stimulating hormone receptor (TSHR) signaling pathway - wild type cell line counter screen (AID 1259384; calls by dose curve)
Method in brief: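 Counter screen in untransfected Hek293: compounds (15-point titration, triplicate) plus phosphodiesterase inhibitor Ro20-1724 added after 18 h plating; 30 min RT. Intracellular cAMP via competitive d2/cryptate immunoassay, 1 h incubation.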

[4] = qHTS assay to identify small molecule agonists of the estrogen receptor alpha (ER-alpha) signaling pathway in the presence of an antagonist - cell viability counter screen (AID 1259386);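 also: series mostly up to about 92 µM; cells exposed to compounds for 22 h at 37 °C before the viability read; nearly all actives have a fitted effect of over 30% in size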
Method in brief: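 VM7Luc4E2, stripped-serum pre-culture 5 d; 24hr plating; +ICI-182,780 10.0nM final; cpds 15 conc, 22hr, 37C/5% CO2; CellTiter-Fluor added at 21hr, fluorescence 1hr later.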

[5] = molecular target: Progesterone receptor (Homo sapiens) (UniProt P06401); assay: qHTS assay to identify small molecule agonists of the progesterone receptor (PR) signaling pathway (AID 1346784; calls by dose curve; also: nearly all actives have a fitted effect of over 30% in size)
Method in brief: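 Beta-lactamase reporter read-out: after 16 hr compound treatment at 37C and a further 2 hr at room temperature with LiveBLAzer B/G FRET substrate, fluorescence was measured in PR-UAS-bla HEK 293T cells grown in 2% charcoal-stripped serum.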

[6] = molecular target: Progesterone receptor (Homo sapiens) (UniProt P06401); assay: qHTS assay to identify small molecule antagonists of the progesterone receptor (PR) signaling pathway (AID 1346795; active = well fitted inhibition curve with a large enough effect in the signal ratio in the repeat runs, not every such curve was filed as active; the % refers to the signal ratio)
Method in brief: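 Read-out is fluorescence from the LiveBLAzer B/G FRET substrate, cleaved by a UAS-controlled beta-lactamase in PR-UAS-bla HEK293T cells after 16 hr exposure to compound plus 1 nM promegestone (final), followed by 2 hr at room temperature.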

[7] = qHTS assay to identify small molecule antagonists of the progesterone receptor (PR) signaling pathway - cell viability counter screen (AID 1346798);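 also: HEK293T PR-UAS-bla cells stimulated with the agonist R5020; series mostly up to about 92 µM; nearly all actives have a fitted effect of over 50% in size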
Method in brief: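 HEK293T PR-UAS-bla, 2% charcoal-stripped FBS; 4 hr pre-plate; cpd + R5020, 16 h 37C; LiveBLAzer read first; then CellTiter-Glo 30 min RT, luminescence.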

[8] = qHTS assay to identify small molecule agonists of the progesterone receptor (PR) signaling pathway - cell viability counter screen (AID 1346799; calls by dose curve; also: nearly all actives have a fitted effect of over 45% in size)
Method in brief: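 Luminescence from CellTiter-Glo, added after the beta-lactamase FRET read in the same wells, gave cytotoxicity in PR-UAS-bla HEK293T cells treated with compounds for 16 hr at 37C.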

[9] = qHTS assay to identify small molecule antagonists of the TGF-beta/Smad signaling pathway - cell viability counter screen (AID 1346824); also: nearly all actives have a fitted effect of over 50% in size
Method in brief: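 Cytotoxicity counter-screen run in the same wells as the beta-lactamase Smad reporter read: CellTiter-Glo luminescence after 30 min at room temperature. HEK 293T SBE-bla cells had 5 hr compound exposure at 37 C with TGF-beta1 (0.25 ng/mL stock).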

[10] = qHTS assay to identify small molecule agonists of the TGF-beta/Smad signaling pathway - cell viability counter screen (AID 1346829); also: top concentration of the series differs between compounds; nearly all actives have a fitted effect of over 45% in size
Method in brief: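 Same-well cytotoxicity: CellTiter-Glo added after the 2 hr room-temperature beta-lactamase substrate step, luminescence measured 30 min later; cells had 5 hr of compound at 37 C.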

[11] = qHTS assay to identify small molecule agonists of the TGF-beta/Smad signaling pathway (AID 1346859; active = well fitted activation curve with a large enough effect in the signal ratio in the repeat runs, not every such curve was filed as active; the % refers to the signal ratio; also: potency is read from the fitted curve at half-maximal effect; as to activation: series mostly up to about 77 µM)
Method in brief: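 SBE-bla HEK 293T, 4,000 cells/well, plated o/n; cpd in DMSO, 5 hr, 37 C/5% CO2; B/G FRET substrate 2 hr RT; ex 405, em 460/530 nm.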

[12] = molecular target: Thyrotropin-releasing hormone receptor (Homo sapiens) (UniProt P34981); assay: qHTS assay to identify small molecule antagonists of the thyrotropin-releasing hormone receptor (TRHR) signaling pathway (AID 1346877; active = well fitted inhibition curve with a large enough effect in the repeat runs, not every such curve was filed as active; also: series mostly up to about 51 µM)
Method in brief: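 Intracellular calcium fluorescence, read kinetically every second over 3 min, reports TRH-evoked signalling in HEK293 cells carrying TRHR. Test compounds were added 5 min ahead of a 1 nM TRH challenge.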

[13] = molecular target: Thyrotropin-releasing hormone receptor (Homo sapiens) (UniProt P34981); assay: qHTS assay to identify small molecule agonists of the thyrotropin-releasing hormone receptor (TRHR) signaling pathway (AID 1346891; calls by dose curve; also: series mostly up to about 58 µM)
Method in brief: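 Intracellular calcium rise, read as fluorescence every second for 3 min, served as the agonist signal in dye-loaded HEK293 cells expressing TRHR; each compound ran at 15 concentrations in triplicate.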

[14] = Human pregnane X receptor (PXR) small molecule agonists, qHTS cell viability counter screen (AID 1346977); also: nearly all actives have a fitted effect of over 50% in size
Method in brief: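 PXR-Luc HepG2, 2,000 cells/well, 5% charcoal-stripped FBS; 5hr settle; cpd 24hr, 37C/5% CO2; CellTiter-Fluor at 23hr, read 1hr later (fluorescence).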

[15] = Caspase-3/7 induction in HepG2 cells by small molecules, qHTS assay (AID 1346978); also: nearly all actives have a fitted effect of over 15% in size
Method in brief: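 Caspase-3/7 induction was measured by Caspase-Glo 3/7 luminescence (30 min, room temperature) after a 17 hr compound exposure of wild-type HepG2 cells seeded at 2,000 per well and pre-incubated 5 hr.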

[16] = Caspase-3/7 induction in CHO-K1 cells by small molecules, qHTS cell viability counter screen (AID 1346979); also: nearly all actives have a fitted effect of over 35% in size
Method in brief: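 Cells (CHO-K1, wild type) are plated at 1,500 per well and incubated 5hr. Test compounds in DMSO are then pinned in, followed by 16hr at 37C and 5% CO2. Viability is read by CellTiter-Fluor fluorescence after 1hr.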

[17] = Caspase-3/7 induction in CHO-K1 cells by small molecules, qHTS assay (AID 1346980); also: nearly all actives have a fitted effect of over 15% in size
Method in brief: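 Luminescent Caspase-Glo 3/7 read (30min, room temperature) quantified apoptosis induction. Cells were wild-type CHO-K1, treated with compound for 17hr at 37 C and 5% CO2.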

[18] = Caspase-3/7 induction in HepG2 cells by small molecules, qHTS cell viability counter screen (AID 1346981); also: series mostly up to about 92 µM; nearly all actives have a fitted effect of over 30% in size
Method in brief: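 HepG2, WT, 2,000 cells/well; 5 hr pre-incubation 37 C/5% CO2; compound pin-transferred from DMSO; 16 hr exposure; CellTiter-Fluor, 1 hr; fluorescence read.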

[19] = molecular target: Androgen receptor (Homo sapiens) (UniProt P10275); assay: qHTS assay to identify small molecule agonists of the androgen receptor (AR) signaling pathway in the presence of an antagonist (AID 1259381; calls by dose curve; also: nearly all actives have a fitted effect of over 15% in size)
Method in brief: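 MDA-kb2 cells, 3,000/well, rested 5hr at 37C/0% CO2 → nilutamide 3.0uM final or buffer → compounds, 15 conc. → 16hr at 37C → ONE-Glo, 30min RT → luminescence.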

[20] = molecular target: Estrogen receptor (Homo sapiens) (UniProt P03372); assay: qHTS assay to identify small molecule agonists of the estrogen receptor alpha (ER-alpha) signaling pathway in the presence of an antagonist (AID 1259383; calls by dose curve; also: top concentration of the series differs between compounds; nearly all actives have a fitted effect of over 15% in size)
Method in brief: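 VM7Luc4E2, endog. ER-alpha + 4×ERE-luc; charcoal-stripped FBS, phenol red-free, 5 d; 24hr plating; +10.0nM ICI-182,780 (final); cpds 15 conc, 22hr, 37C/5% CO2; ONE-Glo luminescence.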

Chain of Thyrotropin-releasing hormone receptor (Homo sapiens) (P34981 whole entry, looked up): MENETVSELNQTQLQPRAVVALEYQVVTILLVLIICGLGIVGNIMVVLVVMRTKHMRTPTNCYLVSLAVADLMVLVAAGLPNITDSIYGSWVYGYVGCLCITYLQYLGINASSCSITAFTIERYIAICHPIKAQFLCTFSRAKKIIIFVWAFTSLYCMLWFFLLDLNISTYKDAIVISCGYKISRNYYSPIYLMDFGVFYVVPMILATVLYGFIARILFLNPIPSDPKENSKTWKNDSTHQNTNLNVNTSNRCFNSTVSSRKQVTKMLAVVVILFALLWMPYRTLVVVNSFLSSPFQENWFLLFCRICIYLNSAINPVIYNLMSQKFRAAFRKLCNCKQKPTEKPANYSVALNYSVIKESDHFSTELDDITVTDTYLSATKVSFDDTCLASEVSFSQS
Chain of Androgen receptor (Homo sapiens) (P10275 whole entry, looked up): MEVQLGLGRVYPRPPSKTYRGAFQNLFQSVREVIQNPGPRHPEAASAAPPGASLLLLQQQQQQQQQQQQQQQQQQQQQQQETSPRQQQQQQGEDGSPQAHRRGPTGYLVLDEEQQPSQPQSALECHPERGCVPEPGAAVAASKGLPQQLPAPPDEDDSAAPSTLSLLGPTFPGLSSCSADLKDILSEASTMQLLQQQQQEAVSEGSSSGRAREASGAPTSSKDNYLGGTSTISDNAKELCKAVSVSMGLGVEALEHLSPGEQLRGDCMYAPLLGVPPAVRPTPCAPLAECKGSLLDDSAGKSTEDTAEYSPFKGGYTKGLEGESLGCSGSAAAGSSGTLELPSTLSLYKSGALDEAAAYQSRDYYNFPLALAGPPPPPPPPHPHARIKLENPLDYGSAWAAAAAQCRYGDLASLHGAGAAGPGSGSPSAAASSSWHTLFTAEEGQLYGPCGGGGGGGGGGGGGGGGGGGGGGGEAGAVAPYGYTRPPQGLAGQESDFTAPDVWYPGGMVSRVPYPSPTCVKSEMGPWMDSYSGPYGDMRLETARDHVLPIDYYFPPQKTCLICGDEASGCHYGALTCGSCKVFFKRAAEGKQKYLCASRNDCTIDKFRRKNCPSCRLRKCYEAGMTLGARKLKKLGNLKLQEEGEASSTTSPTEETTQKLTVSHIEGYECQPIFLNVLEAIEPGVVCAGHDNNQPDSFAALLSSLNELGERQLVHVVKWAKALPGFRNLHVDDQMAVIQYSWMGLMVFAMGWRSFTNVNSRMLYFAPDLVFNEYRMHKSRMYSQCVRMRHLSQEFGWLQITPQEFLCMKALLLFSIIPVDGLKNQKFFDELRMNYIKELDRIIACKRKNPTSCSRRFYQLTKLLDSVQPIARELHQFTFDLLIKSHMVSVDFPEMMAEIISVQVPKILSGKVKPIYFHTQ
Chain of Estrogen receptor (Homo sapiens) (P03372 whole entry, looked up): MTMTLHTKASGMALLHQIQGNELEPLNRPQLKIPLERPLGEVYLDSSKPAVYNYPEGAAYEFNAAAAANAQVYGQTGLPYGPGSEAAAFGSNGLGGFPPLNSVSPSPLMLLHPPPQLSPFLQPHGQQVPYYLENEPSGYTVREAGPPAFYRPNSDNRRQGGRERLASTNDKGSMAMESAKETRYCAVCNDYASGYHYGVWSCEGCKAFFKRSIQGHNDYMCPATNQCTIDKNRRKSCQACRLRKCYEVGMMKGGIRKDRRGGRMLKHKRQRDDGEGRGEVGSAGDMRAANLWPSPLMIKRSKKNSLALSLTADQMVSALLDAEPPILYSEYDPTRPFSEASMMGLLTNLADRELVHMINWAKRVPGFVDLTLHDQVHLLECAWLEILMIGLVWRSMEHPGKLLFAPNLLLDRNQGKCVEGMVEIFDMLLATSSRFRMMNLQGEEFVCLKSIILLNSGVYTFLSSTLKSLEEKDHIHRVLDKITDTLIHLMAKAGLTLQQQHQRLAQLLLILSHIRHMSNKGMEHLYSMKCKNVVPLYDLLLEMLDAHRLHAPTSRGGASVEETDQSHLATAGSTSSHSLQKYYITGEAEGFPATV
Chain of Progesterone receptor (Homo sapiens) (P06401 whole entry, looked up): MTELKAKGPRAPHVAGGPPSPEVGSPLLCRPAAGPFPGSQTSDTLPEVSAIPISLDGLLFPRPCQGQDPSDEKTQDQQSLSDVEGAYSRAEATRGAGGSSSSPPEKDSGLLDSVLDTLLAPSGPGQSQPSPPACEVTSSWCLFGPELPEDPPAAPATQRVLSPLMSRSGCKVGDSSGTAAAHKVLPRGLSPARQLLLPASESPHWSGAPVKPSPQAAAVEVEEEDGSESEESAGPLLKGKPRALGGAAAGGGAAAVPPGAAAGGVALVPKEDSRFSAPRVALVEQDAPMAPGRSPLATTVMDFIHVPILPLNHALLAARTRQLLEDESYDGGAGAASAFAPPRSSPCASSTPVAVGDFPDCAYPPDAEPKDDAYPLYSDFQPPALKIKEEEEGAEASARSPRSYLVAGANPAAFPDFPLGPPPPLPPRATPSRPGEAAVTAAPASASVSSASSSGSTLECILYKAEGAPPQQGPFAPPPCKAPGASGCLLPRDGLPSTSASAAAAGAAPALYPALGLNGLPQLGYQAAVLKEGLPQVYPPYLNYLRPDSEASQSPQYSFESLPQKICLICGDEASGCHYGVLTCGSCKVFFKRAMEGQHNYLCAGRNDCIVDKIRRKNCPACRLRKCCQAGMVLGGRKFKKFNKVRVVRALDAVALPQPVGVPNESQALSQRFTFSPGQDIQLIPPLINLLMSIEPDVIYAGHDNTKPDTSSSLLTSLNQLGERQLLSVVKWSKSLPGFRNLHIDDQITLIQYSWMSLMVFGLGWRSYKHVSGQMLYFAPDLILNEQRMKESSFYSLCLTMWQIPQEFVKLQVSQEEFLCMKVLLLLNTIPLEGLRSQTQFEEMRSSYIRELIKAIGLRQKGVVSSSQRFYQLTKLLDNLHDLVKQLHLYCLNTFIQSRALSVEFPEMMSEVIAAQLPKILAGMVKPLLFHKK

| Structure (SMILES) | Potency [1] | Potency [2] | Potency [3] | Potency [4] | Potency [5] | Potency [6] | Potency [7] | Potency [8] | Potency [9] | Potency [10] | Potency [11] | Potency [12] | Potency [13] | Potency [14] | Potency [15] | Potency [16] | Potency [17] | Potency [18] | outcome [19] | Potency [20] |
| --- | --- | --- | --- | --- | --- | --- | --- | --- | --- | --- | --- | --- | --- | --- | --- | --- | --- | --- | --- | --- |
| O=C(O)C(Cl)(Cl)Cl | inactive | inactive | inactive | inactive | inactive | inactive | inactive | inactive | inactive | inactive | inactive | inactive | inactive | inactive | inactive | inactive | inactive | inactive |  |  |
| CCCC[N+]1(C)CCCCC1 | inactive | inactive | inactive | inactive | inactive | inactive | inactive | inactive | inactive | inactive | inactive |  |  | inactive | inactive | inactive | inactive | inactive |  |  |
| Nc1ccccc1 | inactive | inactive | inactive | inactive | inactive | inactive | inactive | inactive | inactive | inactive | inactive | inactive | inactive | inactive | inactive | inactive | inactive | inactive |  |  |
| Cc1cc(Cl)ccc1OCC(=O)O | inactive | inactive | inactive | inactive | inactive | inactive | inactive | inactive | inactive | inactive | inactive |  |  | inactive | inactive | inactive | inactive | inactive | inactive | inactive |
| Oc1ccccc1-c1ccccc1 | inactive | inactive |  | inactive | inactive | inactive | inactive | inactive | inactive | inactive | inactive | inactive | inactive | inactive | inactive | inactive | inactive | inactive |  | inactive |
| CCCn1cc[n+](C)c1 | inactive | inactive | inactive | inactive | inactive | inactive | inactive | inactive | inactive | inactive | inactive | inactive | inactive | inactive | inactive | inactive | inactive | inactive |  |  |
| O=C(O)c1nc(Cl)ccc1Cl | inactive | inactive | inactive | inactive | inactive | inactive | inactive | inactive | inactive | inactive | inactive |  |  | inactive | inactive | inactive | inactive | inactive |  | inactive |
| Nc1ccc(Cl)cc1 | inactive | inactive | inactive | inactive | inactive |  | inactive | inactive | inactive | inactive | inactive | inactive | inactive | inactive | inactive | inactive | inactive | inactive |  | inactive |
| OCCOc1ccccc1 | inactive | inactive | inactive | inactive | inactive | inactive | inactive | inactive | inactive | inactive | inactive |  |  | inactive | inactive | inactive | inactive | inactive |  | inactive |
| CCCCCCCCCCCC(=O)O | 43.3 µM (active) | inactive | inactive | inactive | inactive | inactive | inactive | inactive | inactive | inactive | inactive |  |  | inactive | inactive | inactive | inactive | inactive |  |  |
| O=P1(N(CCCl)CCCl)NCCCO1 (stereo unspecified) | inactive | inactive | inactive | inactive | inactive | inactive | inactive | inactive | inactive | inactive | inactive | inactive | inactive | inactive | inactive | inactive | inactive | inactive |  | inactive |
| C[N+](C)(C)Cc1ccccc1 | inactive | inactive | inactive | inactive | inactive | inactive | inactive | inactive | inactive | inactive | 48.7 µM (active) and inactive |  |  | inactive | inactive | inactive | inactive | inactive |  | inactive |
| COc1ccc(N)cc1 | inactive | inactive | inactive | inactive | inactive | inactive | inactive | inactive | inactive | inactive | inactive |  |  | inactive | inactive | inactive | inactive | inactive |  |  |
